For some of these results: Potency and affinity values are given separately.
Key:
Parameters in all cases: scale not given: direction of the effect not stated beside the values
[1] = biological target: Protein translocase subunit SecA (Escherichia coli (strain K12)) (UniProt P10408); experiment: Assay to Identify E. coli SecA ATPase Inhibitors; assay type: functional; conditions: 30 µM
[2] = biological target: T1, Ubiquitin-activating enzyme e1, putative (Leishmania donovani (strain BPK282A1)) (UniProt E9BSI1); experiment: Leishmania donovani Ubiquitin Activating Enzyme (LdE1); assay type: functional; conditions: 30 µM
T1 sequence (whole entry): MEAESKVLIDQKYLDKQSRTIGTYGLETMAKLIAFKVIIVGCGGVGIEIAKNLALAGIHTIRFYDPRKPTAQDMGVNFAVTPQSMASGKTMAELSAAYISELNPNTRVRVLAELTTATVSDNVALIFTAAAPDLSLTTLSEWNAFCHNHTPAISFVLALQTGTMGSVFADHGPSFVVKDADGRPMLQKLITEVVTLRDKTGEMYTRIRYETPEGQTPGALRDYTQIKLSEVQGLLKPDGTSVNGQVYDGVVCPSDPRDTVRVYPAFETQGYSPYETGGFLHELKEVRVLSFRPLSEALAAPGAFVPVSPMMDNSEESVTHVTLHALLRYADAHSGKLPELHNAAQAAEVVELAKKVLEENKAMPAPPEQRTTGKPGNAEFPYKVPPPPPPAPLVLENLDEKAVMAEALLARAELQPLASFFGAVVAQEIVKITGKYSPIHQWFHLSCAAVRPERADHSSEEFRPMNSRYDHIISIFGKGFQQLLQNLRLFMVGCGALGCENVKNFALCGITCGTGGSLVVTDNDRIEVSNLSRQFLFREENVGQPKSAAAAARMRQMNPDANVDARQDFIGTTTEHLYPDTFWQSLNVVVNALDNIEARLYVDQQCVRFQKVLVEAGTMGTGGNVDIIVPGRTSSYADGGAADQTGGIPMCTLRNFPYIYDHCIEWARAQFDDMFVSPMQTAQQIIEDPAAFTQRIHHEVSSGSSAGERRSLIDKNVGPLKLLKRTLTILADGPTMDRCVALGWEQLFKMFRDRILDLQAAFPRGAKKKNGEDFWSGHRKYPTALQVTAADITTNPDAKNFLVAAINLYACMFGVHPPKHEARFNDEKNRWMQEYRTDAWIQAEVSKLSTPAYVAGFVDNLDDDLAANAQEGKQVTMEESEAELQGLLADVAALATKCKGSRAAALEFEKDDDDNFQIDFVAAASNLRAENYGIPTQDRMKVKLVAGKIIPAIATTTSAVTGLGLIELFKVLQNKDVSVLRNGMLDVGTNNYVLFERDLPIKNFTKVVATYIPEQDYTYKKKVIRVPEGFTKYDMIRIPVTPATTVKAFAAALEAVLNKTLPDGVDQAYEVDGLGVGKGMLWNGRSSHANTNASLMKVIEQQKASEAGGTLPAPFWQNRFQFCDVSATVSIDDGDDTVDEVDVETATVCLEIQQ

[3] = biological target: AMP-activated protein kinase, AMPK (Homo sapiens) (UniProt P54646+O43741+P54619+Q9UGJ0+Q9Y478+Q13131+Q9UGI9); experiment: AMP-dependent Kinase enzyme assay. An in vitro enzyme assay that detects ADP turnover that is directly proportional to AMPK activity. This uses naive AMPK that is activated during the assay with MK-8722; assay type: functional; conditions: 30 µM
[4] = biological target: Sialic acid-binding Ig-like lectin 9 (Homo sapiens) (UniProt Q9Y336); experiment: Hs-Siglec9 ALPHAscreen SOP 20170721; conditions: 10 µM
Trypanosoma cruzi = experiment: Trypanosoma cruzi phosphomannomutase and mannose-1-phosphate guanylyltransferase assay; assay type: functional; conditions: 10 µM
[5] = biological target: T2, Arginase-2, mitochondrial (Homo sapiens) (UniProt P78540); experiment: in vitro enzyme assay to detect the production of urea directly proportional to the activity of Arginase II; assay type: functional; conditions: 33.3 µM; note: in the data most compounds retested in dose-response had high values
T2 sequence (whole entry): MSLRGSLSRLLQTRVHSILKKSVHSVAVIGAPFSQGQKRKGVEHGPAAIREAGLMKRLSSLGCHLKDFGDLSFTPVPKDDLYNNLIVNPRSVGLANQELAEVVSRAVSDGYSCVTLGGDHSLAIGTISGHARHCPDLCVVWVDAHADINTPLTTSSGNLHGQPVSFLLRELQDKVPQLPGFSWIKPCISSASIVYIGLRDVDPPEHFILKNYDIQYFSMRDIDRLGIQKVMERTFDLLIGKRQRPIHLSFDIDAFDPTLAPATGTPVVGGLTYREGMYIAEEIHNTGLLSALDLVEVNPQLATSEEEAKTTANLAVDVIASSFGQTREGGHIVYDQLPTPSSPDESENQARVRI

[6] = biological target: T3, Proteasome subunit beta (Trypanosoma cruzi) (UniProt O96673); experiment: Trypanosoma cruzi proteasome chymotrypsin-like activity (TcProtChymo) assay.; note: in the data most compounds retested in dose-response had high values; assay type: functional; conditions: 9.37 µM
T3 sequence (whole entry): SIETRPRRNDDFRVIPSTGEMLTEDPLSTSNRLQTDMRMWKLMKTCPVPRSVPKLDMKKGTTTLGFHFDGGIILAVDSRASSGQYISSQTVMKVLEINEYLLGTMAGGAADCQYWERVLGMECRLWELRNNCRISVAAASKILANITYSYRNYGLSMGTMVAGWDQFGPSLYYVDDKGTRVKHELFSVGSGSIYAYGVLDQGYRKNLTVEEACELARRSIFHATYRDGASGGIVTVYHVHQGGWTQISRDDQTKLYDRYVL

Homo sapiens = species: Homo sapiens; experiment: To identify inhibition of the IFN signalling (Jak-Stat) pathway via expression of an eGFP reporter gene under the control of an IFN-stimulated response element (ISRE) containing MxA promoter.; assay type: functional; conditions: 30 µM
[7] = biological target: T4, Tyrosyl-tRNA synthetase, putative (Trypanosoma cruzi (strain CL Brener)) (UniProt Q4DSP6); experiment: Trypanosoma cruzi tyrosyl tRNA synthetase (TcYRS) _High Tyrosine SOP; assay type: functional; conditions: 30 µM; note: in the data most compounds retested in dose-response had high values
T4 sequence (whole entry): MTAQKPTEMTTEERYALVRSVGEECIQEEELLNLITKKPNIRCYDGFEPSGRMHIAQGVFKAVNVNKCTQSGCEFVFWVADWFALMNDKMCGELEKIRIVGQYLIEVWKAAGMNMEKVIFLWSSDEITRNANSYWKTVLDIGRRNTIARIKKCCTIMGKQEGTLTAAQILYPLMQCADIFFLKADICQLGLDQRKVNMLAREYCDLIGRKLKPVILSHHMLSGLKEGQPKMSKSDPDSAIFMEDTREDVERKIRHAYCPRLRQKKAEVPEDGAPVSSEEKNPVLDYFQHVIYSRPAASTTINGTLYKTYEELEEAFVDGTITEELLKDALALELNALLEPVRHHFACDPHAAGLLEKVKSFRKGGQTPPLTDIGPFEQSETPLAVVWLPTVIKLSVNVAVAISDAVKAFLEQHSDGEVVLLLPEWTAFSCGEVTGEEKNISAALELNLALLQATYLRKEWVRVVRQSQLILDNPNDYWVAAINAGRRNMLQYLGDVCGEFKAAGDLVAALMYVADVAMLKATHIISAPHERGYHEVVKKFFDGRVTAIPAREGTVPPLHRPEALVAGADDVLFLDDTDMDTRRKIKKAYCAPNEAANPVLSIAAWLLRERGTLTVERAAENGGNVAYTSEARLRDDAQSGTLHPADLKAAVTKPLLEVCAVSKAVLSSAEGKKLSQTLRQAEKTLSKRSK

[8] = biological target: T4, Tyrosyl-tRNA synthetase, putative (Trypanosoma cruzi (strain CL Brener)); experiment: Trypanosoma cruzi tyrosyl tRNA synthetase (TcYRS) SOP; assay type: functional; conditions: 30 µM
[9] = biological target: Chromo domain-containing protein 1 (Saccharomyces cerevisiae (strain ATCC 204508 / S288c) (Baker's yeast)) (UniProt P32657); experiment: ScCHD-1 Enzyme Inhibition Assay; assay type: functional; conditions: 30 µM; note: in the data most compounds retested in dose-response had high values
Chain of Chromo domain-containing protein 1 (Saccharomyces cerevisiae (strain ATCC 204508 / S288c) (Baker's yeast)) (P32657 whole entry, the tested form may be a part): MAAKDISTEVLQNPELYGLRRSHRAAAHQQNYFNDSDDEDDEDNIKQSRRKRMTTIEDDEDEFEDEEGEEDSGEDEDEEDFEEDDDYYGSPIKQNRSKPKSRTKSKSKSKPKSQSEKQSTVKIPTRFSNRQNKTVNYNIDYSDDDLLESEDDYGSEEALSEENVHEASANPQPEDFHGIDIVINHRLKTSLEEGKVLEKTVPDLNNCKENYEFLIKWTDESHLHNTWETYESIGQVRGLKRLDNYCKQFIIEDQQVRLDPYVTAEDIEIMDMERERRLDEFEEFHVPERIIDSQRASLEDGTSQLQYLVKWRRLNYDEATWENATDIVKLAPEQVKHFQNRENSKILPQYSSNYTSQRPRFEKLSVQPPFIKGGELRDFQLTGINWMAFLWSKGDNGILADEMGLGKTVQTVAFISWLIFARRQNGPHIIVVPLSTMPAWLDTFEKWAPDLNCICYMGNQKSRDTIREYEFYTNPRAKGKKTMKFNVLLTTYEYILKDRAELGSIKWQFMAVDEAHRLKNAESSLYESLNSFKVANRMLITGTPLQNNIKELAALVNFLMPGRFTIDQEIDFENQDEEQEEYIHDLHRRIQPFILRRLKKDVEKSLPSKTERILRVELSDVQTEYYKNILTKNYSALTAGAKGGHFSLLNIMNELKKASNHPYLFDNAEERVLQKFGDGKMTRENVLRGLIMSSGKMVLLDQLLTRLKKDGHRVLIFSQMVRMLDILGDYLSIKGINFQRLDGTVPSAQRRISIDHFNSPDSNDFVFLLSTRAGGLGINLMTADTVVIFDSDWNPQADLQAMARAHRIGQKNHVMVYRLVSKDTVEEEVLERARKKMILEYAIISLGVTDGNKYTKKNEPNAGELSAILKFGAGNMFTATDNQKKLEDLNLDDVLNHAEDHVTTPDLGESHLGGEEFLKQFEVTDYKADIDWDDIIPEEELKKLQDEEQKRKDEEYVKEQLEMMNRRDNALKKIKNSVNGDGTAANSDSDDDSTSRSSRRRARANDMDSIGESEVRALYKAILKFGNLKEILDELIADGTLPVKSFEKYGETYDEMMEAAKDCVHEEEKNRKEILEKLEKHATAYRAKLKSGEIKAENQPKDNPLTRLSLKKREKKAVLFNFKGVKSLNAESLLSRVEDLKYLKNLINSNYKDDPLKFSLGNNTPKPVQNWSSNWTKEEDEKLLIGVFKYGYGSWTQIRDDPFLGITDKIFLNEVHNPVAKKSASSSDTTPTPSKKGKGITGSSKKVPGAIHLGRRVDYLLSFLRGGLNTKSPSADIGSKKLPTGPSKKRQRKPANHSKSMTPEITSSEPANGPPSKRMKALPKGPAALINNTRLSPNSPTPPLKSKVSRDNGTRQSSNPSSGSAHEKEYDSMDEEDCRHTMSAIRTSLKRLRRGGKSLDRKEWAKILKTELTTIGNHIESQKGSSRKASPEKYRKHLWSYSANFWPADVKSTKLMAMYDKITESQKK

Chain of Protein translocase subunit SecA (Escherichia coli (strain K12)) (P10408 whole entry): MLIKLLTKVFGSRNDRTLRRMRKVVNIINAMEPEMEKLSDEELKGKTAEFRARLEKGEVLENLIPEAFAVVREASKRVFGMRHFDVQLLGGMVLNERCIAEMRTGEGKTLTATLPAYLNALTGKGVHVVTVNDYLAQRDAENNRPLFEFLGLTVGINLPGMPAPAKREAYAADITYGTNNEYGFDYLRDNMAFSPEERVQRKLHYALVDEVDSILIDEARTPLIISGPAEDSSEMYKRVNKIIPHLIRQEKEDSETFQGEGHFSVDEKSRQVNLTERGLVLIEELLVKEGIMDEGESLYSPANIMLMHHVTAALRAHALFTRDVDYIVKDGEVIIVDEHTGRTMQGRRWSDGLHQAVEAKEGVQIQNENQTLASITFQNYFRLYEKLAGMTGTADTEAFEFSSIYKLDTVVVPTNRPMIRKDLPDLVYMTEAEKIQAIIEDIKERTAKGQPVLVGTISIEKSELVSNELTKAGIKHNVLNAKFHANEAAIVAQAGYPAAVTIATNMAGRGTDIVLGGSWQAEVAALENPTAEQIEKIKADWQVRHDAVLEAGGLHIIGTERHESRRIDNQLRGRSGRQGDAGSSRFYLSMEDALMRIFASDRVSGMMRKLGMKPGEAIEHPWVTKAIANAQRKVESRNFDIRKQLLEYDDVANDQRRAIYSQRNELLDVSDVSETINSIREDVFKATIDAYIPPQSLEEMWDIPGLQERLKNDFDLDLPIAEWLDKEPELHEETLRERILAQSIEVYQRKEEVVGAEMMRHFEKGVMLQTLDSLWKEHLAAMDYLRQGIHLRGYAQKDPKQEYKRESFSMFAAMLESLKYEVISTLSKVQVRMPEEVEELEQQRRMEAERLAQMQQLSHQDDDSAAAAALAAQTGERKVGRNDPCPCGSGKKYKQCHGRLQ
Chain of Sialic acid-binding Ig-like lectin 9 (Homo sapiens) (Q9Y336 whole entry): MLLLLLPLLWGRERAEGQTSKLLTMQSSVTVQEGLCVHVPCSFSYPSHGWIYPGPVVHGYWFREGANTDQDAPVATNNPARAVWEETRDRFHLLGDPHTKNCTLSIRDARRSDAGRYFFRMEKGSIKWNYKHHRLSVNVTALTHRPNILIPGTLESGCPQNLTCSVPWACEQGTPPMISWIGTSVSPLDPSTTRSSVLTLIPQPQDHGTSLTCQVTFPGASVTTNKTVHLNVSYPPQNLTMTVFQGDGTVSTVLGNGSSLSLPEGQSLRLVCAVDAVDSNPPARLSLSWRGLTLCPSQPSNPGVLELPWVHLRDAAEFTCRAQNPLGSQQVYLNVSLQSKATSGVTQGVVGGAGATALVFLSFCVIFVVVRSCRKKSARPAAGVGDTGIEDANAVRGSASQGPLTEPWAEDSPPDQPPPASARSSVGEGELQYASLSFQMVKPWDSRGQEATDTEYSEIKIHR

| SMILES | Percent Effect [1] [%] | Percent Effect [2] [%] | Percent Effect [3] [%] | Percent Effect [4] [%] | Percent Effect (Trypanosoma cruzi) [%] | Percent Effect [5] [%] | Percent Effect [6] [%] | Percent Effect (Homo sapiens) [%] | Percent Effect [7] [%] | Percent Effect [8] [%] | Percent Effect [9] [%] |
| --- | --- | --- | --- | --- | --- | --- | --- | --- | --- | --- | --- |
| O=C(c1cccc(F)c1)N1CCOC(c2nc(-c3ncccn3)no2)C1 (stereo not drawn) | -7.06 | 5.33 | 0.687 | -2.48 | -4.53 | -0.699 | 3.44 | 17.9 | 3.19 | 6.41 | -2.27 |
| CNc1cc(N2CCCC2CNCc2ccccn2)ncn1 (stereo not drawn) | -1.73 | 13.5 | -11.7 | -3.49 | -2.93 | -2.08 | 16 | 24.8 | 11.9 | 11 | 26.6 |
| CCN(CC1CCOC1)C(=O)c1ccccc1NS(=O)(=O)CC (stereo not drawn) | -5.12 | 7.89 | -0.433 | -1.92 | 1.03 | -1.08 | 6.34 | -2.41 | 7.39 | 18.5 | -4.83 |
| COC(=O)C(NC(=O)c1ccco1)c1cc(F)ccc1F (stereo not drawn) | -3.29 | 5.2 | 19.7 | 11.4 | 6.93 | -0.712 | 9.46 | -16.9 | 1.94 | 14.6 | -8.66 |
| Cc1cccnc1CN1CCC(c2nnc(Cn3cccn3)n2C)CC1 | -4.04 | 1.39 | 0.385 | -7.79 | -3.98 | 2.21 | 8.95 | -6.28 | 3.16 | 10.3 | -2.58 |
| Cc1cc(=O)n2ncnc2n1CC(O)c1ccccc1Cl (stereo not drawn) | -0.278 | 7.89 | 6.81 | -5.31 | -6.52 | -8.28 | 18.1 | -6.46 | 3.19 | 7.79 | -2.48 |
| COc1ccccc1OCc1cc(C(=O)N2CC=CC2C(C)C)n[nH]1 (stereo not drawn) | 0.254 | 1.39 | -2.81 | 9.42 | 2.82 | 8.83 | 11.9 | -13.9 | 5.26 | 7.69 | -2.27 |
| Cc1c(C)n(Cc2ccccn2)c2nc3c(c(N)c12)CCCC3 | -3.58 | -1.33 | 15.5 | 6.91 | -3.73 | -8.98 | 12.8 | -6.48 | 2.12 | 5.13 | -5.09 |

Source: ChEMBL document CHEMBL3988442, “University of Dundee, Small-Polar-MMV Screening Library” (2021)
